# Measurements: PubChem BioAssay
# Several values for one entry are separate records, joined by “and”; a condition that tells them apart may be missing. Identical values can stand only once. Activity calls are given as the source filed them.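 How the source made its calls, unless noted: active means thallium flux through the channel raised or lowered by more than 3 SD from vehicle-only wells, actives on both sides; inactive means the rest.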
# Columns and labels:
# [1] = P. berghei load reduction in hepatocytes – cell-based, HepG2, luciferase luminescence, HepG2 viability, primary screen (AID 624349; in the data active means parasite load remaining mostly below about 12%, no sharp cut-off; inactive means mostly above about 10%;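 further: 100% = mean of DMSO negative control wells on the same plate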); conditions: P. berghei liver stage in HepG2, luciferase luminescence, concentration not given here; parasite load remaining: stronger effect = lower value; viability: measured here: HepG2 viability without parasites
# [2] = signal quenchers or enhancers, Cy5 substrate/SSB – biochemical, NIH Clinical Collection, E. coli SSB, artefact control for HCV NS3 helicase inhibitor project (AID 743268; call rule not given here); conditions: Cy5-oligo bound E. coli SSB, fluorescence interference
# [3] = system: Hepatitis C virus NS3 helicase; assay: blockers of NS3h binding to DNA – biochemical, fluorescence polarization, NIH Clinical Collection, primary screen (AID 743270; call rule not given here); conditions: NS3 helicase binding to Cy5-dT15 DNA, stronger effect = higher value, concentration not given here
# [4] = molecular target: Single-stranded DNA-binding protein (Escherichia coli (strain K12)) (UniProt P0AGE0); assay: SSB-ssDNA binding inhibitors – biochemical, fluorescence polarization, NIH Clinical Collection, counter-screen for HCV NS3 helicase inhibitor project (AID 743271; in the data active means inhibition above about 28%); conditions: E. coli SSB-DNA binding, stronger effect = higher value, concentration not given here
# [5] = compounds distorting NS3 helicase fluorescence signal – biochemical, NIH Clinical Collection, artefact control for HCV NS3 helicase inhibitor project (AID 743272; call rule not given here;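 further: HCV NS3 helicase with a Cy5 labelled single stranded DNA probe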); conditions: fluorescence interference counterscreen, HCV NS3 helicase assay; stronger effect = lower value
# [6] = modulation of C. elegans fzo-1 (AID 1259413; call rule not given here;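 further: fzo-1 mutant C. elegans worms in liquid wells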); conditions: C. elegans fzo-1 modulator screen, mean read-out; stronger effect = higher value
# [7] = EMT-state selective cytotoxicity in co-culture – imaging, PC-3E GFP, TEM4-18 mCherry, primary screen (AID 1345086;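 active means compounds killing one labelled cell type while sparing the other, by normalised counts and ratio limits, not self-fluorescent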;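 on all read-outs here: cells exposed to compound for 72 h before imaging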;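 on red/green cell ratio (normalised): normalised mesenchymal count divided by normalised epithelial count so high means epithelial killing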); conditions: PC-3E GFP / TEM4-18 mCherry co-culture, imaging cell counts, at 1 µM; for red/green cell ratio (normalised): actives lie on both sides, counts scaled to control wells, 1 = unselective
# [8] = viability loss with induced miR-34 in A549 – imaging, A549 dox-inducible miR-34, nuclei and caspase counts, primary screen (AID 1347080;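 active means compounds whose cell count with miR-34 switched on is under 0.7 times the count with it off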); conditions: A549 miR-34 inducible, Hoechst nuclei count, 48 h
# [9] = MELAS cybrid and Rieske KO viability enhancers – cell-based, MELAS cybrids, Rieske KO mouse fibroblasts, CellTiter-Glo, primary screen (AID 1508586;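 active means mean z-score across replicates of 1.96 or higher in either the MELAS or the Rieske mutant cell line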;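 further: z relative to plate mean and SD of compound and empty wells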); conditions: low glucose
# F380Y = assay: BK channel mutant inhibitors and activators – cell-based, U2OS BacMam, thallium flux, beta subunits, selectivity assay, profiling panel (AID 1259406); conditions: U2OS BacMam BK variants, at 30 µM;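 further: initial slope of Thallos dye fluorescence rise after thallium is added; log ratio against the mean of 0.3% DMSO vehicle wells on the same plate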
# F380Y/beta1 = assay: as above; conditions: U2OS BacMam BK variants, at 30 µM
# F380Y/beta2Delta = assay: as above; conditions: U2OS BacMam BK variants, at 30 µM
# F380Y/beta4 = assay: as above; conditions: U2OS BacMam BK variants, at 30 µM
# [10] = molecular target: Calcium-activated potassium channel subunit alpha-1 (Homo sapiens) + Leucine-rich repeat-containing protein 26 (Homo sapiens) (UniProt Q12791+Q2I0M4); assay: as above; conditions: U2OS BacMam BK variants, F380Y/Slo1WT/gamma1, at 30 µM
# R275C = assay: as above; conditions: U2OS BacMam BK variants, at 30 µM
# R275C/beta1 = assay: as above; conditions: U2OS BacMam BK variants, at 30 µM
# R275C/beta2Delta = assay: as above; conditions: U2OS BacMam BK variants, at 30 µM
# R275C/beta4 = assay: as above; conditions: U2OS BacMam BK variants, at 30 µM
# R275C/Slo1WT/beta2 = assay: as above; conditions: U2OS BacMam BK variants, at 30 µM
# [11] = measured here: epithelial PC-3E GFP cell survival
# [12] = measured here: mesenchymal TEM4-18 mCherry cell survival
# [13] = stronger effect = lower value, cell number ratio, induced over uninduced
# [14] = measured here: relative caspase fold change +Dox/-Dox
# [15] = measured here: total cells with miR-34 induction, stronger effect = lower value
# [16] = measured here: total cells without miR-34 induction
# Calcium-activated potassium channel subunit alpha-1 (Homo sapiens) + Leucine-rich repeat-containing protein 26 (Homo sapiens), sequence (Q2I0M4 whole entry, looked up, one chain of several): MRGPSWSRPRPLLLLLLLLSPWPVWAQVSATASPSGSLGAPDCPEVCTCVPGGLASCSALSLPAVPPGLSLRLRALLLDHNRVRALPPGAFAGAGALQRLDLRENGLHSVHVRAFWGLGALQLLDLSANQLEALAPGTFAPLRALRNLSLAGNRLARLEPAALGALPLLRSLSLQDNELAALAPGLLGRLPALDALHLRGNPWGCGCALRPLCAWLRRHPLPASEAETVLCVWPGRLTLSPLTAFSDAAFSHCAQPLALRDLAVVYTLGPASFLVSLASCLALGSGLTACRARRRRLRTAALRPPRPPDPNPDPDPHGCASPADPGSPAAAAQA
compound,measurement,setting,value
COc1ccc2[nH]c(S(=O)Cc3ncc(C)c(OC)c3C)nc2c1 (centres undefined),parasite load remaining,[1],75.4% (inactive)
same,viability,[1],78.3%
same,fluorescence ratio,[2],1.05 (inactive)
same,inhibition,[3],-1.19% (inactive)
same,inhibition,[4],-0.1% (inactive)
same,fluorescence ratio,[5],1.01 (inactive)
same,mean signal,[6],220 (inactive)
same,red/green cell ratio (normalised),[7],0.83 (inactive)
same,normalised cell number,[7]; [11],1.11
same,normalised cell number,[7]; [12],0.92
same,fold change,[8]; [13],1.06 (inactive) and 1.02 (inactive)
same,fold change,[8]; [14],1.73 and 0.384
same,cell count,[8]; [15],9290 and 8180
same,cell count,[8]; [16],8760 and 8050
same,z-score,"[9]; MELAS cybrid survival, CellTiter-Glo 48 h, stronger effect = higher value",-0.201 (inactive)
same,z-score,"[9]; Rieske KO mouse fibroblast survival, CellTiter-Glo 72 h",0.0948
same,log fold change Tl+ flux,F380Y,0.0414 (inactive)
same,log fold change Tl+ flux,F380Y/beta1,0.0445 (inactive)
same,log fold change Tl+ flux,F380Y/beta2Delta,-0.007 (inactive)
same,log fold change Tl+ flux,F380Y/beta4,0.0255 (inactive)
same,log fold change Tl+ flux,[10],0.0493 (inactive)
same,log fold change Tl+ flux,R275C,-0.061 (inactive)
same,log fold change Tl+ flux,R275C/beta1,0.0126 (inactive)
same,log fold change Tl+ flux,R275C/beta2Delta,0.00561 (inactive)
same,log fold change Tl+ flux,R275C/beta4,0.0354 (inactive)
same,log fold change Tl+ flux,R275C/Slo1WT/beta2,0.0116 (inactive)
CC(Cc1ccc(O)c(O)c1)(NN)C(=O)O (centres undefined),parasite load remaining,[1],41.4% (inactive) and 31.2% (inactive)
same,viability,[1],97.1% and 84.8%
same,fluorescence ratio,[2],1.04 (inactive)
same,inhibition,[3],-2.27% (inactive)
same,inhibition,[4],-0.48% (inactive)
same,fluorescence ratio,[5],1.05 (inactive)
same,mean signal,[6],254 (inactive)
same,red/green cell ratio (normalised),[7],1.18 (inactive)
same,normalised cell number,[7]; [11],1.1
same,normalised cell number,[7]; [12],1.3
same,fold change,[8]; [13],0.911 (inactive) and 0.909 (inactive)
same,fold change,[8]; [14],2.2 and 3.05
same,cell count,[8]; [15],9190 and 11400
same,cell count,[8]; [16],10100 and 12600
same,log fold change Tl+ flux,F380Y,-0.0414 (inactive)
same,log fold change Tl+ flux,F380Y/beta1,0.04 (inactive)
same,log fold change Tl+ flux,F380Y/beta2Delta,0.0399 (inactive)
same,log fold change Tl+ flux,F380Y/beta4,0.0475 (inactive)
same,log fold change Tl+ flux,[10],0.00594 (inactive)
same,log fold change Tl+ flux,R275C,0.0956 (active)
same,log fold change Tl+ flux,R275C/beta1,0.024 (inactive)
same,log fold change Tl+ flux,R275C/beta2Delta,0.0162 (inactive)
same,log fold change Tl+ flux,R275C/beta4,-0.024 (inactive)
same,log fold change Tl+ flux,R275C/Slo1WT/beta2,-0.00513 (inactive)
NCC(O)c1ccc(O)c(O)c1 (centres undefined),parasite load remaining,[1],46.6% (inactive)
same,viability,[1],90.4%
same,fluorescence ratio,[2],1.02 (inactive)
same,inhibition,[3],-2.27% (inactive)
same,inhibition,[4],0.29% (inactive)
same,fluorescence ratio,[5],0.99 (inactive)
same,mean signal,[6],234 (inactive)
same,red/green cell ratio (normalised),[7],1.25 (inactive)
same,normalised cell number,[7]; [11],1.16
same,normalised cell number,[7]; [12],1.45
same,fold change,[8]; [13],1.01 (inactive) and 0.975 (inactive)
same,fold change,[8]; [14],1.64 and 1.95
same,cell count,[8]; [15],10900 and 7940
same,cell count,[8]; [16],10800 and 8140
same,log fold change Tl+ flux,F380Y,-0.00325 (inactive)
same,log fold change Tl+ flux,F380Y/beta1,0.00151 (inactive)
same,log fold change Tl+ flux,F380Y/beta2Delta,-0.00353 (inactive)
same,log fold change Tl+ flux,F380Y/beta4,0.0254 (inactive)
same,log fold change Tl+ flux,[10],0.0514 (inactive)
same,log fold change Tl+ flux,R275C,0.0185 (inactive)
same,log fold change Tl+ flux,R275C/beta1,0.035 (inactive)
same,log fold change Tl+ flux,R275C/beta2Delta,-0.0293 (inactive)
same,log fold change Tl+ flux,R275C/beta4,0.0502 (inactive)
same,log fold change Tl+ flux,R275C/Slo1WT/beta2,0.093 (inactive)
